# Laboratory results published in PubChem BioAssay (NCATS).
# Records with an inconclusive call do not appear. A call without a number means that no potency is given here. Values without a mark were called inactive. Activity calls are given as the source filed them. Calls follow the shape of the dose curve; as a rule, active = well fitted curve in the direction sought with a large enough effect; inconclusive = small, poorly fitted or top-dose-only effect, or another doubt; inactive = no such curve, though single readings can be large; an effect the other way counts as inactive or inconclusive.
# Assays:
# [1] = Primary qHTS for inhibitors of nuclear receptor binding SET domain protein 2 (NSD2) in an isogenic RCH-ACV NSD2 p.E1099K mutant (9B) (AID 1645876); details: RCH-ACV NSD2 E1099K (9B) viability, CellTiter-Glo, 72 h; series mostly up to 44.9 µM
# [2] = Primary qHTS for inhibitors of nuclear receptor binding SET domain protein 2 (NSD2) in an RCH-ACV wild type WT cells (2C) (AID 1645877); details: RCH-ACV (leukaemia line) NSD2 WT (2C) viability, CellTiter-Glo, 72 h; series mostly up to 44.9 µM
# Also: nearly all actives have a fitted effect of over 70% in size.
structure (smiles),measurement,setting,value
C=C1[C@@H]2CC[C@@]3(C)[C@H](c4ccoc4)OC(=O)C[C@]13O[C@H]1CC(=O)C(C)(C)[C@H](CC(=O)OC)[C@]12C,Potency,[1],inactive
same,Potency,[2],inactive
CCC(C)(O)C(O)C(=O)OCc1ccc(O[C@@H]2O[C@H](CO)[C@@H](O)[C@H](O)[C@H]2O)c(OC)c1 (stereo not given in full),Potency,[1],inactive
same,Potency,[2],inactive
CC(/C=C/[C@]1(O)[C@@]2(C)CO[C@@]1(C)C[C@@H](O)C2)=C\C(=O)O[C@@H]1O[C@H](CO)[C@@H](O)[C@H](O)[C@H]1O,Potency,[1],inactive
same,Potency,[2],inactive
CC(O)(CC(=O)O)CC(=O)O[C@@H]1[C@@H](O)[C@H](OCCc2ccccc2)O[C@H](CO)[C@H]1O (stereo not given in full),Potency,[1],inactive
same,Potency,[2],inactive
CC/C=C/CC1=C(CCCCCCCC(=O)O)CCC1=O,Potency,[1],inactive
same,Potency,[2],inactive
C[C@@H]1C(=O)O[C@H]2CC34[C@H]5C[C@@H](C(C)(C)C)C36[C@@H](OC(=O)[C@@H]6O)O[C@@]4(C(=O)O5)[C@]21O (stereo not given in full),Potency,[1],inactive
same,Potency,[2],inactive
O=C(CCCCc1ccc2ccccc2c1)C(F)(F)F,Potency,[1],inactive
same,Potency,[2],inactive
CC(C)=CCC[C@](C)(O[C@@H]1O[C@H](CO[C@@H]2OC[C@@H](O)[C@H](O)[C@H]2O)[C@@H](O)[C@H](O)[C@H]1O)[C@H]1CC[C@]2(C)[C@@H]1[C@H](O)C[C@@H]1[C@@]3(C)CC[C@H](O[C@@H]4O[C@H](CO)[C@@H](O)[C@H](O)[C@H]4O[C@@H]4O[C@H](CO)[C@@H](O)[C@H](O)[C@H]4O)C(C)(C)[C@@H]3CC[C@]12C,Potency,[1],inactive
same,Potency,[2],inactive
NS(=O)(=O)NCCNc1nonc1C(=Nc1ccc(F)c(Br)c1)NO,Potency,[1],inactive
same,Potency,[2],inactive
C/C=C1/[C@H](O[C@@H]2O[C@H](CO)[C@@H](O)[C@H](O)[C@H]2O)OC=C(C(=O)OC)[C@H]1CC(=O)O[C@@H]1O[C@H](CO)[C@@H](O)[C@H](O)[C@H]1O,Potency,[1],inactive
same,Potency,[2],inactive
CC1(C)NC2N(C1=O)c1ccccc1C2(O)CC(C(=O)O)n1cnc2ccccc2c1=O (stereo not given),Potency,[1],inactive
same,Potency,[2],inactive
CC1OC(OC2C(O)C(C(=O)O)OC(OC3CCC4(C)C(CCC5(C)C4C=CC4=C6CC(C)(C)CC(O)C6(C)CCC45C)C3(C)C)C2OC2OCC(O)C(O)C2O)C(O)C(O)C1O (stereo not given),outcome,[1],inactive [at 9.23 µM]
same,outcome,[2],inactive [at 9.23 µM]
C[C@@H]1O[C@@H](O[C@H]2[C@H](O[C@H]3[C@H](O[C@H]4CC[C@@]5(CO)C(CC[C@]6(C)C5CC=C5C7CC(C)(C)C[C@@H](O)[C@]7(C)CC[C@]56C)C4(C)C)O[C@H](C(=O)O)[C@@H](O)[C@@H]3O)OC[C@@H](O)[C@@H]2O)[C@H](O)[C@H](O)[C@H]1O (stereo not given in full),"activity change, negative = viability loss",[1],-1.45% [at 9.23 µM]
same,"activity change, negative = cell killing",[2],-8.5% [at 9.23 µM]
C=C(C(=O)O)[C@@H]1CC=C2CCC[C@H](C)[C@@]2(C)C1,Potency,[1],inactive
same,Potency,[2],inactive
C=C(C)[C@H]1C[C@@H](O)C(=C)CC[C@@H](O)C(=C)[C@@H](O)C1,Potency,[1],inactive
same,Potency,[2],inactive
